Screening results deposited in PubChem BioAssay by several laboratories.
A selection: hits, their analogues and other compounds. The true share with any hit is near 5.2%.
SKN-1 inh: suppressors of acrylamide-induced Pgst-4::GFP reporter in worms, primary screen, SKN-1 inhibitor project, whole organism, uHTS, GFP/RFP fluorescence ratio, strain VP596; inhibition, % at 21.8 µM; 360,000 compounds, 0.49% hits; AID 624304, 2012; C. elegans VP596 Pgst-4::GFP/RFP ratio, 24 h;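 active means interference check ratio from 0.5 to 1.5 plus GFP to RFP signal ratio inhibition reaching or exceeding a fixed threshold, cut at about 30% in these data, passing the limit was not always enough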
SMARCA2 activ: SMARCA2 (BRM) function activators, primary screen, cell-based, luminescence, high throughput; AID 652017, 2013; 370,000 compounds, 1% hits; activation, % at 9.1 µM; MG213 cells, MMTV-luciferase reporter, dexamethasone, overnight; in the data active means activation above about 7.8%;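 further: 0% = vehicle wells and 100% = reference activator wells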
Vif imaging: HIV Vif self-association inhibitors, primary screen, imaging, HEK293T, single point. HEK293T cells, Vif self-association by quenched fluorescence, 24 h. inhibition, % at 7.49 µM. 340,000 compounds, 0.35% hits; in the data active means inhibition above about 50%, passing the limit was not always enough; inconclusive means no clear call, values can overlap the other calls; inactive means below about 31%
esBAF inh: Bmi1 luciferase reporter increase in mESCs, primary screen, esBAF inhibitor project, mouse ES cells, Bmi1 luciferase knock-in, single point; 24 h; 100% = twice the neutral-well signal; reporter increase, % at 12.5 µM; 350,000 compounds, 2% hits; in the data active means activation above about 40%; inconclusive means no clear call, values can overlap the other calls;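 further: 0% = median of the plate's neutral control wells and 100% = double that signal; a rise in the Bmi1 reporter signal indicates esBAF inhibition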
NR3A LBD binder: binders of NR3A ligand-binding domain, primary screen, biophysical, differential scanning fluorimetry, uHTS | NR3A LBD differential scanning fluorimetry, Tm shift; 0% = protein alone, 100% = glycine-bound protein | Tm shift relative to glycine control, % at 25 µM | 340,000 compounds, 2.5% hits | AID 1259313, 2017;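 active means melting temperature shift of at least 10% of the positive control shift, at one fixed dose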
NadD inh: inhibitors of S. aureus NadD, primary screen, biochemical, colorimetric, uHTS | Nicotinate-nucleotide adenylyltransferase NadD (Staphylococcus aureus N315) | purified NadD enzyme, colorimetric absorbance read-out | inhibition, % at 20 µM | 360,000 compounds, 0.78% hits | AID 602399, 2012; in the data active means inhibition above about 26%
NadD inh conf: inhibitors of S. aureus NadD, confirmation, biochemical, colorimetric, single concentration; shares compounds with NadD inh; purified S. aureus NadD, colorimetric enzyme assay; inhibition, % at 20 µM; 2,000 compounds, 13% hits; AID 624309, 2012; in the data active means inhibition mostly above about 42%, no sharp cut-off; inactive means mostly below about 42%
SMARCA2 conf: SMARCA2 (BRM) function activators, confirmation, cell-based, luminescence, triplicate; MG213 cells, MMTV-luciferase with dexamethasone, overnight; MG213 cells expressing E1A, Rb sequestered; DMSO wells 0%, reference activator 100%; activation, % at 9.1 µM; shares compounds with SMARCA2 activ; 3,500 compounds, 30% hits; AID 652260, 2013;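 active means activation above its plate's cutoff, the mean activation of tested wells plus 3 SD, cut at about 7.9% in these data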
GAL4-VP16 Luc: GAL4-VP16 luciferase reporter activation, counter-screen for SMARCA2 (BRM) activator project, cell-based, pG5luc, luminescence, high throughput; shares compounds with SMARCA2 activ; HEK293 GAL4-VP16 pG5luc reporter; scaled: DMSO wells 0%, SAHA wells 100%; activation, % at 9.1 µM; 3,500 compounds, 41% hits; AID 686939, 2013;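 active means activation above the solvent-only control well mean plus 3 SD, averaged across control plates, cut at about 5.2% in these data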
Active calls of the source: *.

`O=C(CNCc1c(F)cccc1F)N1CCC2(CC1)OCCO2` gave SMARCA2 activ 8.6*, SMARCA2 conf 16* and GAL4-VP16 Luc 3.
O=C1NC(=O)C(Sc2ccccc2[N+](=O)[O-])C(=O)N1 was read as SKN-1 inh 11, SMARCA2 activ 0, Vif imaging -13, esBAF inh 1, NR3A LBD binder 3 and NadD inh 3.
Screening COc1ccc(-c2ccc3n(c2=O)C[C@H]2[C@H](CO)[C@@H](C(=O)O)[C@@H]3N2C(=O)c2ccccc2F)cc1 returned esBAF inh 1.
Cc1cccc2nc(-c3ccccc3)c(-c3ccc(CN4CCC(n5c(=O)[nH]c6ccccc65)CC4)cc3)nc12 was read as SKN-1 inh 13, SMARCA2 activ -2, NadD inh 45* and NadD inh conf 26.
For Cc1cccc(C)c1-n1nnnc1C(c1cccc2ccccc12)N1CCC(n2c(=O)[nH]c3ccccc32)CC1 (centres undefined) the results were SKN-1 inh 4, SMARCA2 activ -2, Vif imaging -3, esBAF inh -5, NadD inh 38* and NadD inh conf -3.
c1ccc(Cn2ccnc2)cc1 was read as SKN-1 inh -9, SMARCA2 activ -5, Vif imaging -2, esBAF inh 3, NR3A LBD binder -4 and NadD inh 6.
COC(=O)[C@H]1[C@H](CO)[C@H]2Cn3c(ccc(-c4ccccc4F)c3=O)[C@@H]1N2 was read as esBAF inh 1.
Screening O=C(Nc1ccc(Cl)c(Cl)c1)c1ccco1 returned SKN-1 inh 42*, SMARCA2 activ 8.2*, Vif imaging -11, esBAF inh 60*, NR3A LBD binder 5, NadD inh -2, SMARCA2 conf 3 and GAL4-VP16 Luc 9.2*.
COC(=O)[C@@H]1[C@@H](CO)[C@@H]2Cn3c(ccc(-c4cccc(OC)c4)c3=O)[C@H]1N2C(=O)c1cnccn1 was read as esBAF inh -2.
Screening C=C1C(C)C2C(Cc3ccccc3)NC(=O)C23C(OC(C)=O)C=CC(C)(O)CC(C)CC=CC3C1O (centres undefined) returned SKN-1 inh 7, SMARCA2 activ 14*, Vif imaging -6, NR3A LBD binder 0, NadD inh 1, SMARCA2 conf 14* and GAL4-VP16 Luc 5.
For Cc1c(OC(=O)N(C)C)ccc2c1O/C(=C\c1ccco1)C2=O the results were SKN-1 inh 1, SMARCA2 activ 8.2*, Vif imaging 7, esBAF inh inconclusive, NR3A LBD binder -3, NadD inh -3, SMARCA2 conf 4 and GAL4-VP16 Luc 5.9*.
For C=C1C(=O)OC2C1CCC(C)C1(O)C=CC(=O)C21C (centres undefined) the results were SKN-1 inh 4, SMARCA2 activ 8.4*, Vif imaging 22, esBAF inh 10, NR3A LBD binder -4, NadD inh 6, SMARCA2 conf 15* and GAL4-VP16 Luc 2.
C=C1C(=O)C(C)=C2C(=O)N3Cc4[nH]c5ccccc5c4CC3(C(=O)OC)C12 (centres undefined) was read as SMARCA2 activ 9.2*, SMARCA2 conf 7 and GAL4-VP16 Luc 3.
`N#Cc1cn(C2OC(CO)C(O)C2O)c2ncnc(N)c12` (centres undefined) gave SKN-1 inh 9, SMARCA2 activ 8.5*, Vif imaging -2, NR3A LBD binder -1, NadD inh 1, SMARCA2 conf 17* and GAL4-VP16 Luc -4.
For COC(=O)[C@@H]1[C@@H](CO)[C@@H]2Cn3c(ccc(C4=CCCCC4)c3=O)[C@H]1N2C(=O)NC(C)C the results were esBAF inh 3.
COC(=O)[C@H]1[C@H](CO)[C@H]2Cn3c(cccc3=O)[C@@H]1N2CCc1ccccc1 was read as esBAF inh -1.
For C=C1[C@@H](C)C2[C@H](Cc3ccccc3)NC(=O)[C@]23[C@H](OC(C)=O)/C=C/[C@@](C)(O)C(=O)[C@@H](C)C/C=C/[C@H]3[C@@H]1O (some centres undefined) the results were SMARCA2 activ 6.
For O=C(O)[C@@H]1[C@@H](CO)[C@@H]2Cn3c(ccc(-c4ccccc4)c3=O)[C@H]1N2S(=O)(=O)c1ccccc1F the results were esBAF inh 5.
Screening COC(=O)[C@@H]1[C@@H](CO)[C@@H]2Cn3c(ccc(-c4ccccc4)c3=O)[C@H]1N2CC1CCOCC1 returned esBAF inh 0.
For CN1CCN(c2ccc3c(c2)S(=O)(=O)c2ccccc2C3=O)CC1 the results were SKN-1 inh 9, SMARCA2 activ 8.6*, Vif imaging -2, esBAF inh -2, NR3A LBD binder 0, NadD inh 0, SMARCA2 conf 8.2* and GAL4-VP16 Luc 8.8*.
Screening Cc1cc(NC(=O)CCl)no1 returned SKN-1 inh -10, SMARCA2 activ 8.9*, Vif imaging 14, NR3A LBD binder 0, NadD inh -7, SMARCA2 conf 1 and GAL4-VP16 Luc 0.
`O=c1[nH]c(O)c(N=Nc2ccc(SC(F)F)cc2)c(=O)[nH]1` gave SKN-1 inh -1, SMARCA2 activ 2, Vif imaging 2, NR3A LBD binder 0 and NadD inh -4.
